Compounds with a hit are over-represented: about 21% of the library has one in this group of screens.
DT40 TDP1 no CPT = qHTS for Inhibitors of human tyrosyl-DNA phosphodiesterase 1 (TDP1): qHTS in cells in absence of CPT. Potency, µM (top dose mostly 46.2 µM), without a hit: at the highest dose activity change, negative = growth inhibition, actives largely listed as inhibitors. 420,000 tested, 15% active. DT40 Tdp1-/- hTDP1 cells, no CPT, ATP luminescence, 48 h; also: potency is read from the fitted curve at half-maximal effect; nearly all actives have a fitted effect of over 55% in size
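A cellular qHTS used chicken DT40 cells lacking endogenous Tdp1 but carrying stably transfected human TDP1. Compounds were applied without camptothecin, and cell growth kinetics were judged by ATP-dependent luminescence after ≥48 hr.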
ELG1 DNA repair = inhibitors of ELG1-dependent DNA repair in HEK293T cells. Potency, µM (titrated, usually from 46.1 µM), for the others: top-dose activity change, negative = inhibition, usual class: inhibitors. 330,000 tested, 2.3% active. HEK293T ELG1-luciferase reporter, luminescence, 16 h; DNA damage induced by 5-fluorouridine; also: potency is read from the fitted curve at half-maximal effect; nearly all actives have a fitted effect of over 55% in size
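In this reporter screen, reduction of luminescence relative to DMSO vehicle indicated activity. Compounds and 5-fluorouridine were added together to 2,000 cells per well, incubated for 16 hr at 37 °C, then developed with ONE-Glo.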
RORg inh = blocks mouse ROR gamma transcriptional activity | 310,000 tested, 5.4% active | AID 2551 | Potency, µM (highest dose often 53.6 µM), without a hit: at the highest dose activity change, negative = inhibition, actives largely listed as inhibitors | Drosophila S2 Gal4-RORgamma UAS-luciferase reporter, 20 h; also: potency is read from the fitted curve at half-maximal effect; nearly all actives have a fitted effect of over 60% in size
Target sequence (P51450 whole entry, looked up, the tested form may be a part): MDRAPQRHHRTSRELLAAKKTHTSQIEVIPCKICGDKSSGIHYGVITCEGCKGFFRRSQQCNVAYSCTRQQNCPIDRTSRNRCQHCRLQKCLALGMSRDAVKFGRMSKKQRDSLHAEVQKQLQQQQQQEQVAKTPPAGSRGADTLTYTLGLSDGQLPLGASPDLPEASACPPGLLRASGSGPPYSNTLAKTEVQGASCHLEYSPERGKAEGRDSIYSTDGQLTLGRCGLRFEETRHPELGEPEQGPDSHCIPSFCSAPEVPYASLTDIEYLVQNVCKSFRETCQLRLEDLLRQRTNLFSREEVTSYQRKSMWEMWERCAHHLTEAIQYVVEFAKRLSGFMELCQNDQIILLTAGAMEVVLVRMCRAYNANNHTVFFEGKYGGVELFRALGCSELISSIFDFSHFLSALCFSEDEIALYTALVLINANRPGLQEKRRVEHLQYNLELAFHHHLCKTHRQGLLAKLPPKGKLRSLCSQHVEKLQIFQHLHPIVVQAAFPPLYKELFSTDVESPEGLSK
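A Gal4/UAS one-hybrid system in insect cells: metallothionein-promoter Gal4–ROR gamma fusion plus Photinus luciferase reporter. Copper sulfate 700 uM final, 20 hr ambient incubation, luminescent detection after 10 min with reagent.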
IL-1B inflam inh = blocks inflammasome-driven IL-1 beta release. THP-1 LPS/ATP IL-1B secretion, AlphaLISA, 16 h; active compounds read low. activity change, % at 57.5 µM. 360,000 tested, 4.7% active. AID 743279; in the data active = activity change below about -50%; inconclusive = mostly about -30% to -49%
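Secreted IL-1B measured by AlphaLISA bead assay after 16 h compound exposure of THP-1 cells; compounds (final up to 57.5 uM) added 1 h before LPS (250 ng/mL) and ATP (1.25 mM) stimulation; lower signal means less secretion.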
Gal4-VP16 FLuc = Gal4-VP16 reporter inhibition counter-screen | AID 2546 | 310,000 tested, 3.5% active | Potency, µM (doses to about 53.6 µM), for inactives: at the top dose activity, negative = inhibition, actives largely listed as inhibitors | Drosophila S2 Gal4-VP16 UAS-luciferase, luminescence, 20 h;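 also: Gal4-VP16 expression switched on by copper sulfate through the metallothionein promoter; potency is read from the fitted curve at half-maximal effect; nearly all actives have a fitted effect of over 50% in size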
TDP1 cell CPT = growth inhibition of DT40 Tdp1-/-;hTDP1 cells with camptothecin (screen for TDP1 inhibitors). Potency, µM (highest dose often 46.2 µM), for inactives: top-dose activity change, negative = growth inhibition, actives largely listed as inhibitors. chicken DT40 Tdp1-/-;hTDP1 cells + 20 nM CPT, ATP luminescence, 48 h. 420,000 tested, 12% active; also: potency is read from the fitted curve at half-maximal effect; nearly all actives have a fitted effect of over 55% in size
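Chicken DT40 Tdp1-/- cells stably complemented with human TDP1 were seeded at 400 cells/well in medium containing 20 nM camptothecin, exposed to pin-transferred compounds, and grown at 37 °C for at least 48 hr. Viability was read as ATP luminescence.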
An asterisk follows results filed as active; ? = inconclusive; · = no result shown; ! = not active in a repeat; [ ] = another dose, or the depositor's remark. Unless noted, calls follow the shape of the dose curve; as a rule, active = well fitted curve in the direction sought with a large enough effect; inconclusive = small, poorly fitted or top-dose-only effect, or another doubt; inactive = no such curve, though single readings can be large; an effect the other way counts as inactive or inconclusive. % is scaled to controls: 0 for no effect and ±100 for the full control effect.

SMILES | DT40 TDP1 no CPT | ELG1 DNA repair | RORg inh | IL-1B inflam inh | Gal4-VP16 FLuc | TDP1 cell CPT
Cc1cc(NC(=O)C2CCCN(S(=O)(=O)c3cccc4nsnc34)C2)ccc1Br (stereo not drawn) | ? | · | · | · | · | 10µM*
COc1ccccc1C(=O)COC(=O)c1c(-c2ccccc2)noc1C | ? | ? | · | -17 | · | ?
C=CCOc1ccc2c(c1)C(=NO)c1cc(OCC=C)ccc1-2 | 23µM* | ? | -8% | ? | -8% | ?
COc1ccc(-c2csc3nc(-c4ccc(F)cc4)oc(=O)c23)cc1OC | 8% | · | · | · | · | ?
O=C(C[C@H]1C/C=C\CC[C@@H](Cc2ccc(F)cc2)C(=O)O[C@@H](c2ccccc2)CNC1=O)N[C@@H](CO)Cc1ccccc1 | -18% | 0% | · | 29 | · | -20%
Cc1cc(/C=C2\SC(=S)NC2=O)c(C)n1-c1ccc(O)cc1 | 6% | ? | 21% | 0 | -21% | -28%
COc1cc(/C=C/C(=O)NCc2nc3ccccc3[nH]2)cc(OC)c1OC | -16% | ? | -11% | -20 | -4% | -25%
CCN(CCCNC(=O)c1ccc(N2CCCC2=O)cc1)c1cccc(C)c1 | -6% | ? | 27% | -20 | 0% | ?
CCN1C2=C(C(=O)CCC2)C(c2ccc(O)c(Br)c2)C2=C1CCCC2=O | -21% | -13% | 25% | 3 | 1% | ?
CCc1ccc(OCC(=O)NC(NC(=S)Nc2ccc(Cl)cc2)C(Cl)(Cl)Cl)cc1 (stereo not drawn) | 13µM* | ? | 8%[10 µM] | -20 | ? | 15µM*
CC(/C=N/Nc1nc(N2CCCCC2)nc(N2CCCCC2)n1)=C\c1ccccc1 | -24% | 8% | ? | 1 | -11% | ?
c1ccc(C2OCCN2c2ccccc2)cc1 (stereo not drawn) | -2% | · | · | 12 | · | 4%
CSc1cccc(NC(=O)Cn2nnc(C(=O)NCCc3ccccc3)c2N)c1 | -2% | · | · | · | · | -28%
Nc1c(C2CCCCC2)c(=O)on1C(=O)c1ccccc1 | ? | · | · | 13 | · | ?
CC(C)NC(=O)C1(C)CN(S(C)(=O)=O)CC(=O)N1CCCn1ccnc1 (stereo not drawn) | 6% | · | · | 2 | · | 3%
CCCCn1c(SCC(=O)/C(C#N)=C(\C)N)nc2ccccc2c1=O | ? | -20% | ? | ? | ? | ?
CCOC(=O)C1CCN(C(=O)c2ccc(NS(=O)(=O)c3ccc4[nH]c(=O)[nH]c4c3)cc2)CC1 | -6% | · | · | -4 | · | -1%
CN(C(=O)COC(=O)c1ccc(=O)n(Cc2ccccc2)n1)c1ccccc1 | 18µM* | 8% | 2% | 13 | 2% | 15µM*
CC1CCN(S(=O)(=O)c2cccc(C(=O)Nc3nccs3)c2)CC1 | -25% | ? | 11µM* | -2 | ? | ?
CCOC(=O)C1(C)NC(c2cccs2)C2C(=O)N(c3ccc(OC)cc3)C(=O)C21 (stereo not drawn) | 18µM* | 13% | 6% | 15 | -15% | 10µM*
CCOc1cc(N2CCOCC2)c(OCC)cc1NC(=O)c1[nH]c(C)c(C(C)=O)c1C | 5.8µM* | ? | · | 18 | · | 8.2µM*
CCCNC(=O)C/C(C)=N/NC(=O)COc1ccc(C)cc1Br | -29% | -14% | 18% | 18 | -10% | 1%
CC(C)C(NC(=O)OCc1ccccc1)C(=O)NC(Cc1c[nH]c2ccccc12)C(=O)O (stereo not drawn) | 2% | · | · | 0 | · | -12%
COc1cc(-c2cc(C(=O)NCc3ccco3)c3ccccc3n2)cc(OC)c1OC | 2.6µM* | 13µM* | -9% | -15 | -1% | ?
Cc1cc(Br)c(OCc2ccc(C(=O)N/N=C/c3ccc[nH]3)cc2)c(Br)c1 | ? | -28% | · | -62* | · | ?
SMILES | DT40 TDP1 no CPT | ELG1 DNA repair | RORg inh | IL-1B inflam inh | Gal4-VP16 FLuc | TDP1 cell CPT
COc1cc(C(=O)NCCCNc2nc3cc(C)c(C)cc3cc2C#N)cc(OC)c1OC | 23µM* | ? | 19% | -19 | -22% | ?
CCOC(=O)C1(CC2CCCCO2)CCN(Cc2ccc(OC)cc2F)CC1 (stereo not drawn) | 21µM* | -17% | 14% | 23 | -7% | ?
CCOc1cccc(C(=O)N(Cc2ccc(F)cc2)Cc2ccco2)c1 | 16µM* | · | · | · | · | 23µM*
BrC(=C\c1ccccc1)/C=N/Nc1nc(N2CCOCC2)nc(N2CCOCC2)n1 | 13µM* | 16µM* | -24% | -129* | ? | 2.3µM*
COc1cc(C(=O)Nc2ccc3ccccc3c2)cc(OC)c1OC | 0.65µM* | 27% | 37% | 3 | -1% | ?
CCOC(=O)c1[nH]c(C)c(CCC(=O)Nc2c(C)cc(C)cc2C)c1C | 21µM* | · | · | · | · | ?
Cc1cc(C)c(NC(=O)Cn2c(=O)n(Cc3ccc4c(c3)OCO4)c(=O)c3ccc(C(=O)NC4CCCCC4)cc32)c(C)c1 | 5% | · | · | · | · | -3%
Cc1cc(C)c(OCCCNCc2ccccc2)c(Br)c1 | 23µM* | -17% | 3%[1.91 µM] | -72* | -12% | 18µM*
COC(=O)c1ccccc1NC(=O)c1ncoc1-c1ccco1 | ? | · | · | · | · | 13µM*
O=C(c1ccccc1)C(I)(I)N1CCOCC1 | ? | · | · | · | · | -25%
CC(C)(C)N1C(=O)[C@H]2[C@H]3[C@H](O)[C@H](O)C/C(=N/NC(=O)OCc4ccccc4)[C@@H]3CC[C@@H]2C1=O | · | · | 1%[10 µM] | · | -10%[10 µM] | ·
CCc1ccc(NC(=O)Cn2nc(C(F)(F)F)c3c2CCC3)cc1 | ? | -19% | 4% | ? | -16% | ?
O=C(NCc1ccccc1)c1ccc(OC2CSC2)cc1 | -10% | 12% | -5%[0.365 µM] | -12 | · | -5%
CC(=O)C1=CCC(c2ccc(Cl)cc2)N(S(=O)(=O)c2ccc(C)cc2)C1 (stereo not drawn) | 16µM* | · | · | -57*! | · | ?
CCCn1c(N)c(C(=O)CSc2nc3ccccc3s2)c(=O)[nH]c1=O | 16µM* | ? | ? | 48 | -4% | 21µM*
CCOc1ccc(NCc2cc3cc(OC)ccc3[nH]c2=O)cc1 | 21µM* | ? | 24% | 45 | ? | 5.8µM*
Cc1cccc(CS(=O)(=O)c2cn(CC(=O)N3CCOCC3)c3ccccc23)c1 | -15% | 11% | -2% | 0 | 17% | -2%
O=C(c1ccc2snnc2c1)N1CCN(c2ccccn2)CC1 | -9% | 3% | 22% | -85* | 4% | -4%
Cc1nc(Oc2ccc(S(=O)(=O)N3CCOCC3)cc2Cl)c2c3c(sc2n1)CCCC3 | ? | ? | -11% | -52* | 2% | ?
